# From PubChem BioAssay (NCI)
# This is part of a sample that, as a whole, favours compounds with a hit. Of some 79,000 tested, about 15% had one in any assay. A number with no mark means an inactive call. The source made the active and inactive calls. No stated cut-off is given here; in the data, active means growth inhibition above about 70%; inactive means the rest.
# Columns and labels:
# [1] = NCI Yeast Anticancer Drug Screen. Data for the rad50 strain (AID 155);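 further: 0% = growth of vehicle-only cultures of the same strain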; conditions: S. cerevisiae rad50 strain growth inhibition, hits give high values
# Method in brief: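 Vehicle-treated cultures provide the reference for the growth inhibition reported for compound-exposed, repair-deficient yeast.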
# [2] = NCI Yeast Anticancer Drug Screen. Data for the mec2-1 strain (AID 157); conditions: S. cerevisiae mec2-1 strain, hits give high values
# Method in brief: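 Test agents were screened against the mec2-1 yeast strain, with defined DNA repair or cell cycle alteration. Growth was scored as inhibition against vehicle-only controls.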
# [3] = NCI Yeast Anticancer Drug Screen. Data for the sgs1 mgt1 strain (AID 161);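 further: 0% = growth of cultures given vehicle only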; conditions: S. cerevisiae sgs1 mgt1 strain, hits give high values
# Method in brief: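 Mutant yeast exposed to compound; growth scored against vehicle-only wells.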
# [4] = NCI Yeast Anticancer Drug Screen. Data for the cln2 rad14 strain (AID 165);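 further: 0% = growth equal to vehicle treated cultures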; conditions: S. cerevisiae cln2 rad14 strain, hits give high values
# Method in brief: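 Growth of compound-exposed yeast (cln2 rad14 genotype) measured and expressed as inhibition relative to vehicle.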
# [5] = NCI Yeast Anticancer Drug Screen. Data for the bub3 strain (AID 167); conditions: S. cerevisiae bub3 mutant strain, hits give high values
# Method in brief: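 Mutant yeast screening strain plus compound; vehicle-treated cultures serve as the 0% inhibition reference.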
# [6] = NCI Yeast Anticancer Drug Screen. Data for the mlh1 rad18 strain (AID 175); conditions: S. cerevisiae mlh1 rad18 strain growth inhibition, hits give high values
# Method in brief: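 In this whole-cell yeast screen, a strain with altered DNA damage repair is challenged with compound, and its growth is measured against matched vehicle-treated controls.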
# [7] = at 5.0 µM (retest, dose inferred, filed as 0.5)
# [8] = at 50.0 µM (retest, dose inferred, filed as 5.0)
SMILES,"growth inhibition [1, 7]","growth inhibition [1, 8]",growth inhibition ([1]; at 50.0 µM),"growth inhibition [2, 7]","growth inhibition [2, 8]",growth inhibition ([2]; at 50.0 µM),"growth inhibition [3, 7]","growth inhibition [3, 8]",growth inhibition ([3]; at 50.0 µM),"growth inhibition [4, 7]","growth inhibition [4, 8]",growth inhibition ([4]; at 50.0 µM),"growth inhibition [5, 7]","growth inhibition [5, 8]",growth inhibition ([5]; at 50.0 µM),"growth inhibition [6, 7]","growth inhibition [6, 8]",growth inhibition ([6]; at 50.0 µM)
CCC(C)C(N)C(=O)NC(CC(N)=O)C(=O)NC(CC(C)C)C(=O)NC(CCCCN)C(=O)NC(C)C(=O)NC(CC(C)C)C(=O)NC(C)C(=O)NC(C)C(=O)NC(CC(C)C)C(=O)NC(C)C(=O)NC(CCCCN)C(=O)NC(CCCCN)C(=O)NC(C(=O)NC(CC(C)C)C(N)=O)C(C)CC (configuration not stated),-2%,99% (active),93.3% (active),6%,100% (active),94.2% (active),-3%,99% (active),93.8% (active),4%,98% (active),92% (active),-6%,99% (active),93.6% (active),0%,99% (active),92.8% (active)
Cc1ccc(Nc2ccc(O)c3c2C(=O)c2c(O)ccc(Nc4ccc(C)cc4)c2C3=O)cc1,5%,4%,10.3%,1%,-1%,7.15%,12%,14%,12.8%,0%,-1%,72.5% (active),-2%,-5%,-3.8%,-2%,-65%,17.4%
O=C1C=CC(=O)N1c1ccccc1,95% (active),98% (active),99.3% (active),99% (active),99% (active),99.7% (active),94% (active),99% (active),99.4% (active),94% (active),99% (active),99% (active),99% (active),99% (active),99.2% (active),90% (active),99% (active),99.2% (active)
N=C(N)Sc1cccc[n+]1[O-],99% (active),99% (active),98.8% (active),99% (active),99% (active),98.9% (active),100% (active),99% (active),98.2% (active),98% (active),98% (active),97.4% (active),100% (active),99% (active),99% (active),99% (active),99% (active),98.2% (active)
N#C/C(=N\Nc1ccc(Cl)cc1)C(=O)C1CC1,59%,62%,86.4% (active),41%,46%,77.5% (active),58%,70% (active),85.7% (active),55%,55%,85.5% (active),51%,78% (active),77.4% (active),62%,69%,82% (active)
CC1(C)CCCC2=C1C(=O)N(SC(Cl)(Cl)Cl)C2=O,98% (active),99% (active),90.3% (active),99% (active),99% (active),93.1% (active),100% (active),99% (active),90.5% (active),99% (active),99% (active),91.3% (active),100% (active),99% (active),89.9% (active),98% (active),99% (active),90.1% (active)
NNc1cccc([N+](=O)[O-])c1,12%,68%,76.8% (active),0%,71% (active),84.2% (active),10%,50%,57.2%,24%,67%,72.6% (active),-6%,94% (active),81.8% (active),11%,94% (active),78% (active)
C=C1C(=O)OC2CC3(C)CCCC(C)C3=CC12 (configuration not stated),18%,27%,49.5%,10%,56%,46.9%,15%,49%,80% (active),7%,25%,16.2%,14%,63%,78.8% (active),14%,41%,25%
CCCCCCCCCCCC(=O)OC(C)C(=O)NCCCC (configuration not stated),0%,21%,-18.2%,0%,18%,13.6%,2%,68%,-2.05%,-2%,-3%,26.4%,-1%,9%,-5.95%,-17%,32%,75.2% (active)
